Measurements published in PubChem BioAssay AID1159580 (chemical genetic matrix, 2015).
The whole screen tested about 5,500 compounds, of which about 2,000 (36%) were called active. Roughly 18% stayed inconclusive and do not appear here. Rule as the data show it: active = normalized growth mostly below about 0.91 (no sharp cut-off); inconclusive = no clear call, values can overlap the other calls; inactive = mostly above about 0.92. This is one part of the list.

Test: chemical genetic growth profiling, strain panel (AID 1159580);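 also: tested at 20 µM; growth read once vehicle control cultures reached saturation at 30 °C; 1 = growth at the plate median or of vehicle wells; lower values mean less growth of the strain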
Conditions: S. cerevisiae deletion strains, growth OD

Measured: normalized growth

Nc1cc(-c2ccc(OC(F)(F)F)cc2)nn1-c1ccc(Cl)c(Cl)c1
active: locus YDL214C, strain PRR2, active compounds read low 0.565 | locus YDR477W, strain SNF1, active compounds read low 0.487 | locus YER123W, strain YCK3, active compounds read low 0.249 | locus YER133W, strain GLC7, active compounds read low 0.577 | locus YFR019W, strain FAB1, active compounds read low 0.574 | locus YGR040W, strain KSS1, active compounds read low 0.488 | locus YGR052W, strain FMP48, active compounds read low 0.446 | locus YGR092W, strain DBF2, active compounds read low 0.388 | locus YHR030C, strain SLT2, active compounds read low 0.317 | locus YHR079C, strain IRE1, active compounds read low 0.448 | locus YHR082C, strain KSP1, active compounds read low 0.521 | locus YJL095W, strain BCK1, active compounds read low 0.254 | locus YJL157C, strain FAR1, active compounds read low 0.706 | locus YJR066W, strain TOR1 (second series), active compounds read low 0.589 | locus YKL048C, strain ELM1, active compounds read low 0.752 | locus YKL067W, strain YNK1, active compounds read low 0.597 | locus YKL101W, strain HSL1, active compounds read low 0.268 | locus YKL203C, strain TOR2, active compounds read low 0.454 | locus YLR113W, strain HOG1, active compounds read low 0.317 | locus YLR133W, strain CKI1, active compounds read low 0.644 | locus YML070W, strain DAK1, active compounds read low 0.439 | locus YMR205C, strain PFK2 (second series), active compounds read low 0.605 | locus YNL020C, strain ARK1, active compounds read low 0.53 | locus YNL183C, strain NPR1, active compounds read low 0.378 | locus YNL307C, strain MCK1 (second series), active compounds read low 0.335 | locus YOL136C, strain PFK27, active compounds read low 0.672 | locus YOR061W, strain CKA2, active compounds read low 0.355 | locus YOR119C, strain RIO1, active compounds read low 0.528 | locus YOR231W, strain MKK1, active compounds read low 0.349 | locus YPL031C, strain PHO85, active compounds read low 0.29 | locus YPL153C, strain RAD53, active compounds read low 0.193 | locus YPL204W, strain HRR25, active compounds read low 0.285 | locus YPL256C, strain CLN2, active compounds read low 0.604 | locus YPR106W, strain ISR1, active compounds read low 0.643
inactive: locus YAR019C, strain CDC15, active compounds read low 0.979 | locus YBL105C, strain PKC1, active compounds read low 1.01 | locus YBR135W, strain CKS1, active compounds read low 0.981 | locus YBR136W, strain MEC1, active compounds read low 1.02 | locus YBR160W, strain CDC28, active compounds read low 0.983 | locus YDL017W, strain CDC7, active compounds read low 0.994 | locus YDL028C, strain MPS1, active compounds read low 1.01 | locus YDL101C, strain DUN1, active compounds read low 1 | locus YDL108W, strain KIN28, active compounds read low 1.01 | locus YDL132W, strain cdc53, active compounds read low 0.971 | locus YDR052C, strain DBF4, active compounds read low 0.985 | locus YDR054C, strain cdc34, active compounds read low 0.904 | locus YDR226W, strain ADK1, active compounds read low 0.983 | locus YFL009W, strain cdc4, active compounds read low 1.01 | locus YFL029C, strain CAK1, active compounds read low 0.969 | locus YFR003C, strain YPI1, active compounds read low 1 | locus YFR028C, strain CDC14, active compounds read low 1 | locus YHR205W, strain SCH9, active compounds read low 0.635 | locus YIL147C, strain SLN1, active compounds read low 1 | locus YJR016C, strain ILV3, active compounds read low 1 | locus YJR066W, strain TOR1, active compounds read low 0.669 | locus YKL193C, strain SDS22, active compounds read low 0.982 | locus YLR403W, strain SFP1, active compounds read low 0.676 | locus YMR001C, strain CDC5, active compounds read low 0.999 | locus YMR277W, strain FCP1, active compounds read low 0.993 | locus YNL006W, strain LST8, active compounds read low 1 | locus YNL161W, strain CBK1, active compounds read low 0.992 | locus YNL207W, strain RIO2, active compounds read low 0.989 | locus YNL222W, strain SSU72, active compounds read low 0.99 | locus YOL078W, strain AVO1, active compounds read low 1 | locus YOR329C, strain SCD5, active compounds read low 1.01 | locus YPL209C, strain IPL1, active compounds read low 0.966 | locus YPR025C, strain CCL1, active compounds read low 0.975 | strain TSCII, active compounds read low 1.01
